In the library only some 1.6% were active in any assay of this set; here they are far more common.
KCNQ2 pot – potentiators of rat KCNQ2 potassium channel | B-score at 10 µM | 310,000 compounds, 0.54% hits | Potassium voltage-gated channel subfamily KQT member 2 (Rattus norvegicus), O88943 | AID 2239, 2010 | CHO-K1 KCNQ2, FluxOR thallium flux fluorescence; hits give high values;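 active = fluorescence ratio B-score at least 3 SD of library B-scores, with initial fluorescence B-score within 3 of them, cut at about 5.3 in these data; same plate scores as AID 2156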;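 note: B-score of peak minus minimum over baseline fluorescence ratio after K+ and Tl+ stimulus; positive B-score means potentiation of KCNQ2 with more thallium influx and brighter signal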
KCNQ2 block – rat KCNQ2 potassium channel inhibitors, primary screen, cell-based, CHO-K1, FluxOR thallium flux, B-score; 310,000 compounds, 1.1% hits; 20 min; hits give low values; B-score at 10 µM; Potassium voltage-gated channel subfamily KQT member 2 (Rattus norvegicus), O88943; AID 2156, 2009;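 active = fluorescence ratio B-score at most minus 3 library SDs, with starting brightness B-score within 2 library SDs, cut at about -5.5 in these data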
Kir21 conf inh – mouse Kir2.1 channel blockers, retest, confirmation, cell-based, FluxOR thallium flux, duplicate; shares compounds with KCNQ2 pot; Kir2.1-expressing cells, FluxOR thallium flux fluorescence; hits give low values; Tl flux remaining, % of negative control (hits give low values), % at 10 µM; 2,300 compounds, 41% hits; AID 2032, 2009;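 active = Primary-screen hit whose thallium flux fell at least 3 control SD below untreated wells in both duplicates, with normal baseline fluorescence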
HEK293 Tl flux – counter-screen for Kir2.1 inhibitors: effect in parental HEK293 cells; shares compounds with KCNQ2 pot; FluxOR thallium flux fluorescence; 0% = unstimulated blank wells; FluxOR signal as % of negative control (100 = no effect), % at 10 µM; 2,300 compounds, 19% hits;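 active = dye signal at least 3 control SD above or below untreated wells in both duplicates, raw fluorescence within 3, either direction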;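 note: percent is based on the flux ratio of peak minus minimum fluorescence over baseline F0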
CHO-K1 ctr – nonspecific thallium flux increase in parental CHO-K1, confirmation, counter-screen for KCNQ2 potentiator project, cell-based, FluxOR thallium flux, duplicate; shares compounds with KCNQ2 pot; parental CHO-K1 cells, FluxOR thallium flux fluorescence; zero = vehicle mean+3SD, 100% = vehicle-minus-blank window; activity increase over 3SD of controls, % at 10 µM; 1,200 compounds, 43% hits;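 active = signal rise of at least 3 SD above the untreated control mean, in both duplicate wells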;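 note: counter screen of KCNQ2 potentiator hits so any rise reflects channel-independent effects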
KCNQ1 pot spec – human KCNQ1 channel potentiation off-target, confirmation, selectivity assay for KCNQ2 potentiator project, cell-based, CHO, FluxOR thallium flux. shares compounds with KCNQ2 pot. CHO KCNQ1 stable, FluxOR thallium flux fluorescence; beyond 3SD, as % of vehicle-control signal. activation over 3SD threshold, % at 10 µM. 1,200 compounds, 28% hits. AID 2283, 2010;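 active = fluorescence ratio rise of at least 3 SD of vehicle wells above their mean, in both replicate wells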
KCNQ2 pot confirm – rat KCNQ2 channel potentiators, confirmation, cell-based, CHO, FluxOR thallium flux, duplicate. shares compounds with KCNQ2 pot. CHO-KCNQ2 cells, FluxOR thallium flux fluorescence. potentiation, less the hit threshold, % at 10 µM. 1,200 compounds, 68% hits. AID 2287, 2010;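 active = fluorescence ratio rising 3 SD or more over the vehicle control mean in both replicates, plus primary screen hit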;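 note: peak minus minimum thallium fluorescence divided by baseline after K/Tl stimulus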
Kir21 spec – mouse Kir2.1 channel activation off-target, confirmation, selectivity assay for KCNQ2 potentiator project, cell-based, HEK293, FluxOR thallium flux | shares compounds with KCNQ2 pot | HEK293 Kir2.1, FluxOR thallium flux fluorescence | activity over 3SD threshold, % at 10 µM | 1,200 compounds, 2% hits | AID 2345, 2010;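 active = fluorescence ratio rise of at least 3 SD above the vehicle-control mean, seen in both replicates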
KCNQ2 W236L pot – potentiators of retigabine-insensitive KCNQ2 W236L, mechanism study for KCNQ2 potentiator project, cell-based, rat KCNQ2 W236L, CHO, automated patch clamp. shares compounds with KCNQ2 pot. automated patch clamp current. current increase over 3SD of negative controls (%), hits give high values, % at 25 µM. 940 compounds, 10% hits. AID 2558, 2010;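 active = current increase at least 3 SD of the untreated controls above them in both duplicate recordings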
Target sequence (O88943 whole entry W236L, looked up): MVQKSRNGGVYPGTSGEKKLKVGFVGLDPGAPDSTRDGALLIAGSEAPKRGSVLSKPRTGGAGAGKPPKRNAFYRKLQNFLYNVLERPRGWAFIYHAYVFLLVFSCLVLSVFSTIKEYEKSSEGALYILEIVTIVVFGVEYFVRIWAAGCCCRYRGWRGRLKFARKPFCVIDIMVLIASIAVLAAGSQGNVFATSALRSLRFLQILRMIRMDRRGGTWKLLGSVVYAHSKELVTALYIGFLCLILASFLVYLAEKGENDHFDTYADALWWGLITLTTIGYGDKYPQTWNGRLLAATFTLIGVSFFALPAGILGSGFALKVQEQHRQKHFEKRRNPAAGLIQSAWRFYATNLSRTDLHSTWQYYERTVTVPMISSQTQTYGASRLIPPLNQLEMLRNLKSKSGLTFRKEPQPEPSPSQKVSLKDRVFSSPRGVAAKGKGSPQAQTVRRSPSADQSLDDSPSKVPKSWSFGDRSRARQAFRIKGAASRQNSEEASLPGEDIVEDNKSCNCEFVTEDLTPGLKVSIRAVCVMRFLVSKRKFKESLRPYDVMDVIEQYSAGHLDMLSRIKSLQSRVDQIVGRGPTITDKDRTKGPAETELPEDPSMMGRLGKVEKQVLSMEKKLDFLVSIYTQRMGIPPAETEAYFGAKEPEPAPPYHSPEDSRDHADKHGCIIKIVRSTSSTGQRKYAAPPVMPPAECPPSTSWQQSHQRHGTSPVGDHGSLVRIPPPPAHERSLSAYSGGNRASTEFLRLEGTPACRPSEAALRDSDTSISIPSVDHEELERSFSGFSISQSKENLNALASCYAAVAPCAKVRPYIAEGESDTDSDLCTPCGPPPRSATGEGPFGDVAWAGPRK
Large screens that a line does not name were inactive (follow-up assays come after a bar, where shown).

COc1ccc(-n2cc(-c3ccccc3)c3c(NCCCN4CCOCC4)ncnc32)cc1	none (no result: KCNQ2 pot)
CNC(=O)c1sccc1SCc1c(Cl)cccc1Cl	none (no result: KCNQ2 pot) | Kir21 conf inh 46% | HEK293 Tl flux inactive
COCCNC(=O)C(=O)N/N=C(\C)CC(=O)Nc1cccnc1	none (no result: KCNQ2 pot)
CCOc1cc(C)c(Cl)cc1S(=O)(=O)NCc1ccc2c(c1)OCO2	none (no result: KCNQ2 pot) | Kir21 conf inh 68% | HEK293 Tl flux inactive
COc1ccc(CCNC(=O)C(=O)NCC2OCCN2S(=O)(=O)c2cc(F)ccc2F)cc1OC (stereo not given)	none (no result: KCNQ2 pot)
COCCn1c(-c2ccc(OC)cc2)cnc1N	none (no result: KCNQ2 pot)
CN(C)CCCn1c(NC(=O)C2CCCCC2)nc2ccccc21	none
Cc1cc(OCCOCCNCc2ccccc2)ccc1C(C)C	none | Kir21 conf inh 22% | HEK293 Tl flux inactive
Cc1ccc(C)c(CN2CCC(CNC(=O)Nc3ccc(C)c(C)c3)CC2)c1	KCNQ2 pot 7.6 | Kir21 conf inh inactive | HEK293 Tl flux inactive | CHO-K1 ctr 60 | KCNQ1 pot spec inactive | KCNQ2 pot confirm 10 | Kir21 spec inactive | KCNQ2 W236L pot inactive
CNCCCC1Sc2ccccc2Oc2ccccc21 (stereo not given)	none | Kir21 conf inh 40% | HEK293 Tl flux inactive
O=S1(=O)N=C(N/N=C/c2cccs2)c2ccccc21	none (no result: KCNQ2 pot)
Cc1ccccc1NC(=S)N1CCC(NC(=O)c2ccco2)CC1	none
C/C(=N\NC(=O)c1cc2ccccc2cc1O)c1ccc(C)o1	KCNQ2 pot 6.7 | Kir21 conf inh inactive | HEK293 Tl flux 412% | CHO-K1 ctr inactive | KCNQ1 pot spec 1.0 | KCNQ2 pot confirm 67 | Kir21 spec inactive | KCNQ2 W236L pot inactive
COc1ccc(N2CC(C(=O)Nc3ccccc3C(=O)NC3CC3)CC2=O)cc1 (stereo not given)	none
CCCCc1ccc(NC(=O)C2CCCC2)cc1	KCNQ2 pot 7.01 | Kir21 conf inh inactive | HEK293 Tl flux inactive | CHO-K1 ctr 109.0 | KCNQ1 pot spec inactive | KCNQ2 pot confirm inactive | Kir21 spec inactive | KCNQ2 W236L pot inactive
CSc1nc2sc3c(c2c(=S)[nH]1)CC(C)(C)OC3	KCNQ2 pot 15 | Kir21 conf inh inactive | HEK293 Tl flux 401% | CHO-K1 ctr inactive | KCNQ1 pot spec inactive | KCNQ2 pot confirm 82 | Kir21 spec inactive | KCNQ2 W236L pot inactive
CCc1nc2sc3c(c2c(=S)[nH]1)CC(C)(C)OC3	none
O=C(OCC(=O)N(CCc1ccccc1)Cc1ccccc1)c1cc(S(=O)(=O)N2CCOCC2)ccc1F	none (no result: KCNQ2 pot)
CN(C)C(=O)CCC(=O)N1CCCC(C(=O)c2ccc(C(F)(F)F)cc2)C1 (stereo not given)	none
O=S(=O)(NCc1csc(-c2cccs2)n1)c1ccc(Cl)cc1	none (no result: KCNQ2 pot) | Kir21 conf inh 42% | HEK293 Tl flux inactive
CCOc1cccc(C(=O)NC(=S)Nc2ccc(Cl)cc2C(=O)O)c1	none
O=C(C1=C(Nc2ccccc2)c2ccccc2S(=O)(=O)N1)c1ccccc1	none
CCCn1c(C)nc2c(c1=O)c1nc3ccccc3nc1n2CCC1=CCCCC1	none (no result: KCNQ2 pot)
CCn1c(SCCOc2ccc(Cl)cc2)nnc1-c1cccs1	none (no result: KCNQ2 pot) | Kir21 conf inh 69% | HEK293 Tl flux inactive
O=C1c2ccccc2C(=O)N1CC1c2ccccc2CCN1C(=O)CN1CCOCC1 (stereo not given)	none (no result: KCNQ2 pot)
CCOc1cccc(CN2CCC(n3nccc3NC(=O)C3CC3)CC2)c1O	none
CN1CCN(S(=O)(=O)c2cccs2)CC1	none
COCCCNC(=O)c1ccccc1NS(=O)(=O)c1ccc(C)cc1	none
Cc1nonc1OCCNC(=O)C12CC3CC(CC(C3)C1)C2	KCNQ2 pot 13 | Kir21 conf inh inactive | HEK293 Tl flux 74% | CHO-K1 ctr 74 | KCNQ1 pot spec inactive | KCNQ2 pot confirm inactive | Kir21 spec inactive
O=C(CCCCn1c(=O)[nH]c2ccsc2c1=O)NCCc1ccccc1	none
CCOc1ccccc1OCC(=O)NCc1ccco1	none (no result: KCNQ2 pot)
CC1=NN(c2ccccc2)C(=O)C1(C)[N+](=O)[O-] (stereo not given)	none (no result: KCNQ2 pot)
COc1ccc(CCNCC(O)COc2cccc(Br)c2)cc1 (stereo not given)	none | Kir21 conf inh 25% | HEK293 Tl flux inactive
CCC(C)[C@H](NC(=O)[C@@H]1Cc2c([nH]c3ccccc23)C2c3ccccc3C(=O)N21)C(=O)NCC1CCCO1 (stereo not given in full)	none (no result: KCNQ2 pot)
CCOC(=O)CN1C(=O)N[C@@H](CCc2ccccc2)[C@@H](C(=O)OC)[C@H]1C	none (no result: KCNQ2 pot)
COc1ccc(C(=O)NNC(=O)C(=O)Nc2cccc3ccccc23)cc1	KCNQ2 pot 10 | Kir21 conf inh inactive | HEK293 Tl flux 156% | CHO-K1 ctr 2.3 | KCNQ1 pot spec inactive | KCNQ2 pot confirm inactive | Kir21 spec inactive | KCNQ2 W236L pot inactive
Cc1cc2c3c([nH]c2cc1S(=O)(=O)N1CCC2(CC1)OCCO2)CC(C)(C)CC3=O	KCNQ2 pot 5.46 | Kir21 conf inh inactive | HEK293 Tl flux 62.5% | CHO-K1 ctr inactive | KCNQ1 pot spec inactive | KCNQ2 pot confirm inactive | Kir21 spec inactive
CCS(=O)(=O)N1Cc2ccccc2CC1C(=O)N(C)CC(=O)Nc1cccc(F)c1 (stereo not given)	none
COc1ccc(CCNC(=O)COc2cccc3c2OC(C)(C)C3)cc1OC	none (no result: KCNQ2 pot) | Kir21 conf inh 52.0% | HEK293 Tl flux inactive
COC(=O)c1cccc(CSc2nnc(-c3ccco3)n2-c2ccccc2)c1	none (no result: KCNQ2 pot) | Kir21 conf inh 58% | HEK293 Tl flux 68%
COc1ccccc1OCCNc1cc(N2CCCCC2)ccc1[N+](=O)[O-]	none (no result: KCNQ2 pot)

Screening results: PubChem BioAssay, Johns Hopkins Ion Channel Center
